# ssDAF12 agonist: S. stercoralis DAF-12 nuclear receptor activators, primary screen, cell-based, luminescence, HEK293, GRIP1 co-expression, lit1-tk-luc; HEK293 ssDAF-12/GRIP1 lit1-tk-luc reporter; % of 3 µM dafachronic acid response; activation, % at 6.8 µM; 370,000 tested, 1% active; AID 652126, 2013;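 active = activation above the mean over all tested compounds plus 3 SD, cut at about 0.9% in these data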
# DAX1 inh-1: DAX1 (NR0B1) inhibitors on StAR promoter, primary screen, cell-based, luminescence, SF-1 (NR5A1), full-length DAX-1 | HEK293T StAR-luciferase reporter, SF-1/DAX-1 repression relief | inhibition, % at 6.8 µM | 370,000 tested, 1.1% active | AID 652010, 2013;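 active = inhibition above the mean over all tested compounds plus 3 SD, cut at about 3.6% in these data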;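 note: higher inhibition means more luminescence from relief of DAX-1 repression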
# hcDAF-12 act: H. contortus DAF-12 nuclear receptor activators, primary screen, cell-based, luminescence, HEK293, lit1-tk-luc reporter; HEK293 hcDAF-12 lit1-tk-luc reporter; 0% DMSO, 100% Δ7-dafachronic acid; activation, % at 6.8 µM; 370,000 tested, 1.4% active;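 active = activation above the mean of all tested compounds plus 3 SD, cut at about 5.5% in these data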
# DAX1 inh-2: DAX1 (NR0B1) inhibitors, primary screen, cell-based, HEK293, Gal4-DAX1, luciferase luminescence; inhibition, % at 6.75 µM; Nuclear receptor subfamily 0 group B member 1 (Homo sapiens), P51843; HEK293 Gal4-DAX1 luciferase reporter; 340,000 tested, 0.99% active;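 active = inhibition above the mean over all tested compounds plus 3 SD, cut at about 4.2% in these data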;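 note: inhibition shows as a rise in luminescence from relieved DAX1 repression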
# Target sequence (P51843 207-470 limits assumed): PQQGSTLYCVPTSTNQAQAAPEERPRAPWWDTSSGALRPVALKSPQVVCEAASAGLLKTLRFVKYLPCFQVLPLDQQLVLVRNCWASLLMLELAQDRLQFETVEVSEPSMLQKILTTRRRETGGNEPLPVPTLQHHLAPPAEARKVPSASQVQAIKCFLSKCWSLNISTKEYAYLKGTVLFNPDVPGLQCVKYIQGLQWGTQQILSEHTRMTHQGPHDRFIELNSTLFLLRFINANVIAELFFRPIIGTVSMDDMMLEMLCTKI
# hgDAF-12 ag: H. glycines DAF-12 receptor agonists, primary screen, cell-based, luminescence, HEK293, GAL4 fusion, UAS-luciferase. HEK293 GAL4-hgDAF12 UAS-luciferase reporter, agonist luminescence; normalized to butyrate control. activation, % at 6.8 µM. 370,000 tested, 1.8% active. Nuclear hormone receptor DAF-12 (Heterodera glycines), GAL4 fusion;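 active = activation above a cutoff set at the mean of all screened compounds plus 3 SD, cut at about 10% in these data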
# LXRb hcDAF ctr: LXR agonists, Gal4 luciferase reporter, confirmation, counter-screen for hcDAF-12 agonist project, cell-based, luminescence, HEK293, H. contortus campaign. shares compounds with hcDAF-12 act. HEK293 Gal4-LXR tk-luc reporter, 24 h; normalized: DMSO 0%, positive control 100%. activation, % at 6.8 µM. 3,400 tested, under 10 active. AID 743027, 2013;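 active = mean percent activation of the reporter above a cutoff set as the average over tested compounds plus their standard deviation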
# hcDAF12 ag: H. contortus DAF-12 receptor agonists, confirmation, cell-based, luminescence, HEK293, lit1-tk-luc, triplicate; shares compounds with hcDAF-12 act; HEK293 hcDAF-12 lit1-tk-luc reporter; % of Δ7-dafachronic acid response; activation, % at 6.8 µM; 3,400 tested, 61% active; AID 743032, 2013;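 active = mean activation across triplicate tests above the threshold derived from the earlier primary screen, cut at about 5.5% in these data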
# Numbers stand for hits; n = inactive; x = not tested or not shown. Shown are actives, neighbours in structure and some others; about 4.1% of the full set was active somewhere.
SMILES,ssDAF12 agonist,DAX1 inh-1,hcDAF-12 act,DAX1 inh-2,hgDAF-12 ag,LXRb hcDAF ctr,hcDAF12 ag
COC(=O)N(C)C[C@H]1OCc2cn(nn2)CCCC(=O)N([C@H](C)CO)C[C@@H]1C,n,n,n,x,n,x,x
CC(C)(C)c1cc(NC(=O)c2cccc([N+](=O)[O-])c2)no1,x,x,x,n,x,x,x
Cc1cc(C)n2nc(-c3ccc(Br)cc3)cc2n1,1.5,n,14,4.7,11,n,11
Cc1csc2ncc(C(=O)Nc3ccon3)c(=O)n12,n,n,9.5,n,n,n,n
O=S1(=O)c2c(NCc3ccco3)cccc2Oc2ccccc2CN1Cc1cn(Cc2ccc(F)cc2)nn1,n,n,n,x,n,x,x
COC(=O)c1cc(-c2c(C)noc2C)c(=O)n2c1CCC2,n,n,n,x,n,x,x
CCN(CC)CCCNC(=O)c1cn(C(C)c2ccccc2)nn1 (stereo unspecified),n,n,n,x,n,x,x
Oc1oc(-c2ccccc2)nc1C=Nc1cccc2ccccc12,n,n,11.5,n,n,n,n
O=C(NC1CC1c1ccccc1)N1CCC(c2nc3ccc(Cl)cc3[nH]2)CC1 (stereo unspecified),n,n,n,x,n,x,x
O=C(COC(=O)Cn1cnc2ccccc2c1=O)Nc1ccc(Cl)cc1,n,n,n,n,n,x,x
O=C(Nc1cc(Cl)ccc1Oc1ccccc1)c1ccccc1F,n,n,n,n,n,x,x
O=C(Nc1ccccc1)n1ccc2ccc(-c3ccc4cc[nH]c4c3)cc21,n,n,n,x,n,x,x
O=C(NC(=S)N1CCCc2ccccc21)c1ccc(Cl)cc1,n,n,7.9,n,n,n,9.2
C=CCN=C1NC(c2cccc(F)c2)C(C(=O)OC)=C(C)N1C (stereo unspecified),n,n,n,x,n,x,x
COc1ccccc1OCCNC(=O)c1cc(F)c(F)cc1Cl,n,n,7.8,n,n,n,n
CN(C(=O)c1ccccc1)c1nc2ccccc2s1,n,n,6.8,n,12.7,n,6.2
COc1ccc2nc(NC(=O)c3c(C)noc3C)sc2c1,n,n,n,n,n,x,x
CCOC(=O)c1cccc(NC(=O)CN(C)S(=O)(=O)c2ccc(Br)s2)c1,n,n,n,x,n,x,x
COc1ccc(N/C=C/C(=O)c2ccc(OC)c(OC)c2)cc1,n,n,n,n,n,x,x
Cc1cccc(N=C2NC(=O)/C(=C\c3cccs3)S2)c1,n,n,n,n,n,x,x
Cc1ccc2nc(NC(=O)c3cccs3)sc2c1,1.1,n,10.2,n,11.0,n,5.9
Oc1ccccc1OCc1nc2ccccc2s1,1.4,n,7.1,n,11.3,n,6.2
CCn1c2ccccc2c2cc(C=NNC(=O)CSc3nc4ccccc4c(=O)n3-c3ccccc3)ccc21,n,n,n,x,n,x,x
O=C(N[C@H](C(=O)N1CCC[C@H]1C(=O)NC1CCCC1)C1CCCCC1)C1CCCC1,n,n,n,x,n,x,x
Cc1ccc(SCCC(=O)N2CCC(C(N)=O)CC2)cc1,n,n,n,n,n,x,x
SMILES,ssDAF12 agonist,DAX1 inh-1,hcDAF-12 act,DAX1 inh-2,hgDAF-12 ag,LXRb hcDAF ctr,hcDAF12 ag
Cc1ccc(-n2c(C)nc3ccsc3c2=O)cc1,n,n,n,n,n,x,x
O=C(NCCN1CCc2ccccc2C1)C1CCN(S(=O)(=O)N2CCC3(CC2)OCCO3)CC1,n,n,7.5,n,n,n,n
Cc1cc(-c2ccccc2)n2ncc(-c3ccccc3)c2n1,n,3.9,10.8,n,n,n,20.3
C/C(=N\NC(=O)c1cccc2ccccc12)c1cccs1,n,n,n,n,n,x,x
COc1ccccc1C(=O)Nc1nnc(-c2ccccc2)s1,1.2,n,6.8,n,n,n,8.5
CCOC(=O)c1ccc(N/C=C/C(=O)c2ccc(OC)cc2)cc1,n,n,n,n,n,x,x
Nc1nc2n(n1)C(c1cccs1)CC(c1ccccc1)N2 (stereo unspecified),n,n,n,n,n,x,x
CCOC(=O)c1nc2ccccc2s1,1.4,n,8.8,n,n,n,9.3
COc1ccc(/C=N/N2C(C)CCCC2C)cc1O (stereo unspecified),0.9,n,8.1,n,n,n,7.4
CC(=O)NCc1ccc(S(=O)(=O)N/N=C/c2ccc(Br)cc2)cc1,n,n,9.0,n,n,n,n
CC(C)NCc1nnc(-c2ccc(Cl)cc2)o1,n,n,n,n,n,x,x
C/C(=C\C(=S)Nc1ccccc1)Nc1ccccc1,n,n,9.6,n,n,n,6.1
O=C(CSc1nnc(-c2cccs2)o1)Nc1cccc2ccccc12,n,n,n,x,n,x,x
CCCCCCCCN1C(=O)[C@@H](CC(=O)NCC23CC4CC(CC(C4)C2)C3)C[C@@]2(C(=O)OC)C1=C[C@H](C(C)(C)C)O[C@@H]2C,n,n,n,x,n,x,x
COc1ccc(-c2nc3cc(C)c(Br)c(C)n3c2Cc2ccccc2)cc1OC,n,n,n,x,n,x,x
C=CCN=C1NC(CCc2ccccc2)C(C(=O)OC)=C(C)N1Cc1ccccc1C(F)(F)F (stereo unspecified),n,n,n,x,n,x,x
O=C(C[n+]1cc(Br)cc2ccccc21)c1ccc(Cl)cc1,n,n,8.2,n,n,n,n
O=C(NCc1ccccc1)C(c1ccccc1)n1c(-c2ccncc2)nc2ccccc21 (stereo unspecified),n,n,n,x,n,x,x
Cc1c(-c2nc(-c3ccc(C(F)(F)F)cc3)no2)n(C)oc1=O,n,n,9.5,x,n,n,7.9

# High-throughput results: PubChem BioAssay, The Scripps Research Institute Molecular Screening Center
